Test [1] can be described thus: viability loss in pontine glioma line – cell-based, SU-DIPG-XVII, MIPE5.0, CellTiter-Glo, qHTS, dose response (AID 1347060; cut-off not given, nearly all actives have AC50 up to about 26 µM;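 as to AC50: cells exposed to compound for 48 hours before viability readout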). To be noted: CellTiter-Glo ATP luminescence.
Test [2] is described as follows: compounds altering HSF1 focus formation in cells – imaging, Selleck Cancer Library (AID 1347162; in the data active = plate-normalised HSF1 focus index below about 0.46). To be noted: human cells, HSF1 nuclear foci imaging, at 10 µM; SSMD: measured here: HSF1 foci SSMD mean; cell count: measured here: cell number; plate-normalised HSF1 focus index: stronger effect = lower value.
The nature of test [3]: compounds altering circadian rhythm period length – cell-based, LOPAC library, luminescence reporter (AID 2774).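 Also: values are relative to mean of DMSO wells on each plate.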 To be noted: circadian reporter cells, at 7 µM, actives lie on both sides.
The test system of test [4] is Hepatitis C virus NS3 helicase. In words: blockers of NS3h binding to ssDNA – biochemical, fluorescence polarization, LOPAC1280 library, primary screen (AID 687035; in the data active = inhibition above about 37%). To be noted: Purified HCV NS3 helicase, Cy5-dT15 ssDNA binding fluorescence polarization; stronger effect = higher value; concentration not given here. Background: Fluorescence polarisation rises when a labelled molecule tumbles more slowly, as on binding a larger partner.

Test [5] can be described thus: compounds altering Cy5-DNA-NS3h complex signal – biochemical, LOPAC1280, artefact control for HCV NS3 helicase inhibitor project (AID 687037). To be noted: Cy5-DNA-NS3h complex fluorescence interference counterscreen. In general terms: The purpose of a counterscreen is to sort out artefacts and off-target activity.
A short description of test [6]: blockers of cellular phospholipid synthesis – cell-based, LOPAC library, screen 4, primary screen (AID 1347384). Particulars: animal cells, phospholipid biosynthesis inhibition screen; at 10 µM.
The nature of test [7]: viability loss in pontine glioma line – cell-based, SU-DIPG-XIII, MIPE4.0, CellTiter-Glo, qHTS, dose response (AID 1347061; cut-off not given, nearly all actives have AC50 up to about 37 µM;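 also: cells exposed to compound for 48 hours before readout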). Particulars: CellTiter-Glo ATP luminescence.
Test [8] can be described thus: blockers of polyQ-driven CASP3 activation – cell-based (AID 1583). To be noted: polyglutamine-induced caspase-3 activation, cell assay; stronger effect = higher value;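 tested at 10 µM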.
A short description of test [9]: yeast 75Q aggregation reduction – 75Q-TubU reporter (AID 1593). Particulars: Yeast 75Q polyglutamine aggregation reporter.
A short description of test [10]: restoration of touch response, mutant HTT neurons – whole organism, C. elegans mechanosensory neurons, N-terminal huntingtin (AID 1599). To be noted: C. elegans polyQ-huntingtin mechanosensory neurons, stronger effect = higher value.
A short description of test [11]: blockers of cytochrome c efflux from mitochondria – biochemical, purified mitochondria (AID 1603).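 Also: mouse liver mitochondria challenged with calcium chloride; signal normalized to the plate average as 100%.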 Particulars: stronger effect = lower value.
A short description of test [12]: polyglutamine aggregate formation blockers (AID 1604). Particulars: polyglutamine-induced protein aggregation inhibition assay; stronger effect = higher value; tested at 2.5 µM.
The nature of test [13]: glutamate transport activators, MN-1 cells, MN-1 cell line (AID 1612).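 Also: tested at 1 µM final; 0% = mean of DMSO vehicle wells on each plate; positive means more glutamate uptake than control and negative means less.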 To be noted: MN-1 motor neuron cells, stronger effect = higher value.
A short description of test [14]: 75Q-TubH aggregate inhibition, S. cerevisiae, yeast (AID 1616). To be noted: S. cerevisiae 75Q-TubH polyglutamine aggregation suppression; stronger effect = higher value.
A short description of test [15]: GFP-Q80 aggregate reduction, neuronal-like cells, cell-based, NGF-treated PC12, GFPQ80 (AID 1614).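 Also: lower means fewer inclusions and 0 means no inclusions at all.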 To be noted: PC12 NGF-treated GFP-polyQ80 inclusion reduction.

Each structure is given as a SMILES string. Records with an inconclusive call do not appear. For some of these results: Entries with a potency or affinity are not part of this list. The source made the active and inactive calls. Unless noted, no rule for the calls is given here.

On to `COc1ccc2[nH]c(S(=O)Cc3ncc(C)c(OC)c3C)nc2n1` (stereo not given), for which the compound was classed as inactive in test [1].

The term AC50 denotes the concentration giving half of the maximal activity seen. `Cc1nc(Nc2ncc(C(=O)Nc3c(C)cccc3Cl)s2)cc(N2CCN(CCO)CC2)n1`: in [1], the AC50 was 16.6 µM (active). In test [2], the SSMD was -0.87, the cell count is 6550 and the plate-normalised HSF1 focus index is 0.957 (inactive).

As a reminder, the inhibition is the relative decrease from the control value, in per cent. `NCCCNCCSP(=O)(O)O`: in [3], the period change is -0.025 h (inactive). Moreover, the inhibition in test [4] is -3% (inactive). In addition, the fluorescence ratio (interference) in test [5] is 1 (inactive). The result in test [6] was inactive.

`CN1CCN(c2c(F)cc3c(=O)c(C(=O)O)cn(CCF)c3c2F)CC1`: in test [7], the outcome was inactive.

As to `CC(C)Cn1cnc2c(N)nc3ccccc3c21`, in [1], the compound was called inactive.

Take `CNC1CCCN(c2c(F)cc3c(=O)c(C(=O)O)cn(C4CC4)c3c2OC)C1` (stereo not given): the call in [1] was inactive.

As to `NC(N)=NC(N)=NCCc1ccccc1`, the call in test [1] was inactive.

Consider `O=[N+]([O-])c1ccc(O)c2ncccc12`, for which the AC50 in [1] is 6.61 µM (active).

Consider `Cn1c(=O)c2c(ncn2CC2OCCO2)n(C)c1=O`, for which the outcome in test [1] was inactive.

As to `CCCCCCCCCCCCCCCCCCCCCCO`, the call in test [7] was inactive.

On to `Clc1ccc(Cn2c(CN3CCCC3)nc3ccccc32)cc1`, for which the period change in test [3] is 0.175 h (inactive). Also, the inhibition in test [4] was 0% (inactive). Besides, in [5], the fluorescence ratio (interference) was 1 (inactive). Moreover, the compound was classed as inactive in test [6].

For the compound `CNCCCC1c2ccccc2C=Cc2ccccc21`, the period change in test [3] is -0.13 h (inactive). Besides, the inhibition in test [4] is -3% (inactive). The fluorescence ratio (interference) in test [5] was 0.9 (inactive). The outcome in test [6] was inactive.

Take `N=C(N)N1CCc2ccccc2C1`: in test [6], the call was inactive.

`CC(=O)Oc1cc(C(C)C)c(OCCN(C)C)cc1C`: the period change in [3] was -0.155 h (inactive). The inhibition in test [4] is -6% (inactive). Besides, in [5], the fluorescence ratio (interference) was 1 (inactive). The result in test [6] was inactive.

For the compound `CN(C(=O)CN(CCO)CC(=O)N(C)C(C)(C)Cc1ccccc1)C(C)(C)Cc1ccccc1`, the inhibition in test [8] is -62.8%. Also, in [9], the score is 1.1. In test [10], this compound displayed a rescue above control of 0. Moreover, the cytochrome c release ratio in test [11] worked out at 5.27. In test [12], this compound displayed an inhibition of aggregation of 66.7%. The glutamate uptake change in test [13] was -0.7%. The aggregation suppression score in test [14] was determined as 1.14.

With `CNCCc1ccccn1`, the inhibition in [8] was 24.5%. In addition, the score in test [9] was 1.2. For the same compound, the rescue above control in test [10] was -9.72. The cytochrome c release ratio in test [11] stood at 0.91. This compound also registered an inhibition of aggregation in test [12] of 75.9%. Further, the glutamate uptake change in test [13] is -5.29%. In test [15], the inclusion score was found to be 2. The compound also gave an aggregation suppression score in test [14] of 1.84.

With `C[C@@H](O)[C@H]1C(=O)N2C(C(=O)O)=C(SCCN=CN)C[C@H]12`, the inhibition in [4] was -1% (inactive). Besides, the fluorescence ratio (interference) in [5] was 1 (inactive). Also, the outcome in test [6] was inactive.

Turning to `CC(=O)N[C@@H](CC(C)C)C(=O)O`, in test [8], the inhibition amounted to 23.7%. Moreover, in [9], the score was found to be 0.82. In [10], this compound registered a rescue above control of 14.2. Further, the cytochrome c release ratio in [11] stood at 1.03. In test [12], this compound gave an inhibition of aggregation of 74.7%. In addition, the glutamate uptake change in test [13] stood at 2.89%. This compound yielded an inclusion score in [15] of 2. In [14], this compound displayed an aggregation suppression score of 0.909.

For the compound `Cc1c(N)c(=O)n(-c2ccccc2)n1C`, the inhibition in test [8] is 13.4%. This compound had a score in test [9] of 1.65. In addition, in test [10], the rescue above control is -0.44. Further, the cytochrome c release ratio in [11] was 0.9. Further, the inhibition of aggregation in test [12] is 81.5%. Also, the glutamate uptake change in test [13] is -10.8%. The same compound gave an inclusion score in test [15] of 1. In test [14], the aggregation suppression score was 1.31.

For the compound `CN(C)CC/C=C1\c2ccccc2Sc2ccc(Cl)cc21`, the inhibition in test [8] turned out to be 3.29%. Also, the score in test [9] was determined as 0.95. This compound displayed a rescue above control in test [10] of 0. In addition, the cytochrome c release ratio in [11] stood at 1.06. The inhibition of aggregation in [12] came to 59.1%. The glutamate uptake change in test [13] came out at 14.9%. Also, in test [14], the aggregation suppression score was 0.956.

The values are drawn from PubChem BioAssay.
